Measured values: PubChem BioAssay (NCI)
The panel holds about 83,000 compounds, 20% with a hit somewhere; the sample as a whole holds those more often.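 A percent growth of 40 corresponds to 60% growth inhibition; 0 means no net growth; -100 means all cells died. Active threshold: below 10.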 Activity calls are given as the source filed them.

Columns and labels:
Assay in all cases: NCI-60 one-dose screen, 48 h (100 = growth as untreated, 0 = no growth, -100 = all killed)
Conditions in all cases: 10 µM unless noted
NCI-H23 lung = tested on: NCI-H23 lung
NCI-H226 lung = tested on: NCI-H226 lung
NCI-H322M lung = tested on: NCI-H322M lung
HOP-62 NSCLC = tested on: HOP-62 NSCLC
NCI-H460 lung = tested on: NCI-H460 lung
HOP-92 NSCLC = tested on: HOP-92 NSCLC
NCI-H522 lung = tested on: NCI-H522 lung
A549/ATCC NSCLC = tested on: A549/ATCC NSCLC
786-0 renal = tested on: 786-0 renal
COLO 205 colon = tested on: COLO 205 colon
DU-145 prostate = tested on: DU-145 prostate
K-562 leukemia = tested on: K-562 leukemia
MALME-3M melanoma = tested on: MALME-3M melanoma
MDA-MB-231 breast = tested on: MDA-MB-231 breast
RXF 393 renal = tested on: RXF 393 renal
SF-268 CNS = tested on: SF-268 CNS
SF-295 CNS = tested on: SF-295 CNS
SF-539 CNS = tested on: SF-539 CNS
UACC-257 melanoma = tested on: UACC-257 melanoma
M14 melanoma = tested on: M14 melanoma

Measured: growth

NS(=O)(=O)c1ccc(-n2ncc(NC(=O)Nc3ccc(S(=O)(=O)Nc4nccs4)cc3)c2-c2ccccc2)cc1
inactive: NCI-H23 lung 106% | NCI-H226 lung 104% | NCI-H322M lung 106% | HOP-62 NSCLC 94.4% | NCI-H460 lung 108% | HOP-92 NSCLC 106% | NCI-H522 lung 98.4% | A549/ATCC NSCLC 98.5% | 786-0 renal 95.6% | COLO 205 colon 108% | DU-145 prostate 109% | K-562 leukemia 96.1% | MALME-3M melanoma 97.2% | MDA-MB-231 breast 112% | RXF 393 renal 120% | SF-268 CNS 101% | SF-295 CNS 99.3% | SF-539 CNS 98.2% | UACC-257 melanoma 104% | M14 melanoma 95.8%

CC1(c2ccccc2Cl)NC(=O)NC1=O (stereo not given)
inactive: NCI-H23 lung 95.2% | NCI-H226 lung 98.6% | NCI-H322M lung 98.8% | HOP-62 NSCLC 86.4% | NCI-H460 lung 106% | HOP-92 NSCLC 83.1% | NCI-H522 lung 85% | A549/ATCC NSCLC 91.2% | 786-0 renal 99.2% | COLO 205 colon 108% | DU-145 prostate 105% | K-562 leukemia 100% | MALME-3M melanoma 101% | MDA-MB-231 breast 105% | RXF 393 renal 113% | SF-268 CNS 103% | SF-295 CNS 97.1% | SF-539 CNS 99.5% | UACC-257 melanoma 91% | M14 melanoma 106%

O=c1nc(-c2ccccc2)c2cc(-c3ccc(N4CCCC4)nc3)ccc2[nH]1
inactive: NCI-H23 lung 73.1% | NCI-H226 lung 77.2% | NCI-H322M lung 82.6% | HOP-62 NSCLC 62.6% | NCI-H460 lung 57.7% | HOP-92 NSCLC 61.4% | NCI-H522 lung 37.6% | A549/ATCC NSCLC 59.7% | 786-0 renal 69.5% | COLO 205 colon 88.3% | DU-145 prostate 85% | K-562 leukemia 16.4% | MALME-3M melanoma 89.6% | MDA-MB-231 breast 59.8% | RXF 393 renal 81.2% | SF-268 CNS 83.2% | SF-295 CNS 39.4% | SF-539 CNS 73.8% | UACC-257 melanoma 88.6% | M14 melanoma 47.9%

O=c1[nH]nc(-c2ccc(Br)cc2)c2sc(NC(=S)Nc3ccc(Cl)cc3)nc12
inactive: NCI-H23 lung 84.1% | NCI-H226 lung 94.4% | NCI-H322M lung 95.3% | HOP-62 NSCLC 104% | NCI-H460 lung 102% | HOP-92 NSCLC 92.7% | NCI-H522 lung 94.1% | A549/ATCC NSCLC 102% | 786-0 renal 102% | COLO 205 colon 124% | DU-145 prostate 110% | K-562 leukemia 98.6% | MALME-3M melanoma 94.2% | MDA-MB-231 breast 92.4% | RXF 393 renal 111% | SF-268 CNS 100% | SF-295 CNS 96.8% | SF-539 CNS 103% | UACC-257 melanoma 113% | M14 melanoma 95.3%

C#Cc1ccccc1NC(=O)c1sc2nc3c(cc2c1N)CCCCCC3
active: MALME-3M melanoma 8.8% | MDA-MB-231 breast 5.3%
inactive: NCI-H23 lung 53.5% | NCI-H226 lung 83.4% | NCI-H322M lung 82.7% | HOP-62 NSCLC 76.8% | NCI-H460 lung 33.4% | HOP-92 NSCLC 67.6% | NCI-H522 lung 72.1% | A549/ATCC NSCLC 51.4% | 786-0 renal 17% | COLO 205 colon 47.4% | DU-145 prostate 50% | K-562 leukemia 74.5% | RXF 393 renal 92.9% | SF-268 CNS 48.5% | SF-295 CNS 75.7% | SF-539 CNS 62.2% | UACC-257 melanoma 96% | M14 melanoma 56.5%

CCCCn1c(=O)c(/C=C/C(=O)/C=C/c2ccc(O)c(OC)c2)cc2ccc(Cl)cc21
inactive: NCI-H23 lung 27.7% | NCI-H322M lung 50.6% | HOP-62 NSCLC 59.6% | NCI-H460 lung 14.5% | HOP-92 NSCLC 77.3% | A549/ATCC NSCLC 26.4% | COLO 205 colon 29.7% | DU-145 prostate 19.3% | MALME-3M melanoma 30.2% | SF-268 CNS 29.9% | SF-295 CNS 30.2% | SF-539 CNS 52.6% | UACC-257 melanoma 32.1%
active: NCI-H226 lung -18.4% | NCI-H522 lung -4.4% | 786-0 renal -0.448% | K-562 leukemia 6.69% | MDA-MB-231 breast -11.2% | RXF 393 renal -15.4% | M14 melanoma 5.1%

COc1ccc(/C(=N\O)c2cc(C)c(OC)c(C)c2)cc1O
inactive: NCI-H23 lung 45.9% | NCI-H226 lung 60.6% | NCI-H322M lung 48.3% | HOP-62 NSCLC 39.8% | HOP-92 NSCLC 54.1% | A549/ATCC NSCLC 22.2% | 786-0 renal 35.3% | DU-145 prostate 29.4% | K-562 leukemia 12% | MALME-3M melanoma 67% | MDA-MB-231 breast 24.8% | RXF 393 renal 62.9% | SF-268 CNS 30.4% | SF-295 CNS 29.7% | UACC-257 melanoma 70% | M14 melanoma 13.6%
active: NCI-H460 lung 9.22% | NCI-H522 lung -11.4% | COLO 205 colon -38% | SF-539 CNS 2.65%

COc1cccc(C(=O)OCCn2nc3c4c(cccc42)C(=O)c2ccccc2-3)c1O
active: SF-539 CNS 9.58%
inactive: NCI-H23 lung 44.2% | NCI-H226 lung 79.9% | NCI-H322M lung 53.8% | HOP-62 NSCLC 39.5% | NCI-H460 lung 28.2% | HOP-92 NSCLC 62.1% | NCI-H522 lung 24.8% | A549/ATCC NSCLC 67.4% | 786-0 renal 72.3% | COLO 205 colon 107% | DU-145 prostate 54.7% | K-562 leukemia 13.7% | MALME-3M melanoma 62.6% | MDA-MB-231 breast 62.2% | RXF 393 renal 53% | SF-268 CNS 55.8% | SF-295 CNS 17.1% | UACC-257 melanoma 79.4% | M14 melanoma 36.2%

C=CCn1c(SCC(=O)Nc2ccc(C(=O)/C=C/c3ccc(Cl)cc3)cc2)nnc1-c1cc(OC)c(OC)c(OC)c1
inactive: NCI-H23 lung 92.9% | NCI-H226 lung 79.6% | NCI-H322M lung 101% | HOP-62 NSCLC 98.3% | NCI-H460 lung 99.6% | HOP-92 NSCLC 89.2% | NCI-H522 lung 76.3% | A549/ATCC NSCLC 85.6% | 786-0 renal 81% | COLO 205 colon 110% | DU-145 prostate 100% | K-562 leukemia 83.8% | MALME-3M melanoma 115% | MDA-MB-231 breast 80.5% | RXF 393 renal 90.8% | SF-268 CNS 87.8% | SF-295 CNS 94.3% | SF-539 CNS 96.4% | UACC-257 melanoma 95.8% | M14 melanoma 93.9%

Cc1cccc(C)c1NC(=O)CN(CC(C)C)CC(O)COc1ccccc1 (stereo not given)
inactive: NCI-H23 lung 86% | NCI-H226 lung 94.9% | NCI-H322M lung 97.7% | HOP-62 NSCLC 90% | NCI-H460 lung 111% | HOP-92 NSCLC 91.4% | NCI-H522 lung 82.3% | A549/ATCC NSCLC 90.6% | 786-0 renal 78.6% | COLO 205 colon 100% | DU-145 prostate 111% | K-562 leukemia 96% | MALME-3M melanoma 103% | MDA-MB-231 breast 93.5% | RXF 393 renal 103% | SF-268 CNS 102% | SF-295 CNS 88% | SF-539 CNS 97.6% | UACC-257 melanoma 110% | M14 melanoma 87.8%

COc1cc2nc3c(=O)n(-c4ccc(C#N)cc4)cnn3c(=O)c2cc1OC
inactive: NCI-H23 lung 98.3% | NCI-H226 lung 95.1% | NCI-H322M lung 93.3% | HOP-62 NSCLC 102% | NCI-H460 lung 104% | HOP-92 NSCLC 103% | NCI-H522 lung 82.1% | A549/ATCC NSCLC 106% | 786-0 renal 103% | COLO 205 colon 94.3% | DU-145 prostate 103% | K-562 leukemia 106% | MALME-3M melanoma 87.5% | MDA-MB-231 breast 103% | RXF 393 renal 100% | SF-268 CNS 88.5% | SF-295 CNS 99.8% | SF-539 CNS 94.9% | UACC-257 melanoma 110% | M14 melanoma 94.1%

Cc1nc2sc(C(=O)Nc3ccccc3Cl)c(N)c2cc1C(C)O (stereo not given)
inactive: NCI-H23 lung 93.5% | NCI-H226 lung 93.1% | NCI-H322M lung 91.1% | HOP-62 NSCLC 75.8% | NCI-H460 lung 98.8% | HOP-92 NSCLC 83.3% | NCI-H522 lung 74% | A549/ATCC NSCLC 75.6% | 786-0 renal 84.8% | COLO 205 colon 60.2% | DU-145 prostate 96.6% | K-562 leukemia 22.5% | MALME-3M melanoma 88.6% | MDA-MB-231 breast 80.9% | RXF 393 renal 92.8% | SF-268 CNS 86.7% | SF-295 CNS 84.3% | SF-539 CNS 85.1% | UACC-257 melanoma 86.5% | M14 melanoma 58.9%

COC(=O)c1nc(-c2ccccc2)oc1S(=O)(=O)n1nc(C)cc1N
active: NCI-H522 lung -25.8% | COLO 205 colon -63.9% | K-562 leukemia 3.02% | MALME-3M melanoma -37.1%
inactive: NCI-H23 lung 92.1% | NCI-H226 lung 110% | NCI-H322M lung 91.8% | HOP-62 NSCLC 97% | NCI-H460 lung 96.9% | HOP-92 NSCLC 49.5% | A549/ATCC NSCLC 94.9% | 786-0 renal 80.6% | DU-145 prostate 92.5% | MDA-MB-231 breast 92.7% | RXF 393 renal 104% | SF-268 CNS 83.2% | SF-295 CNS 95.4% | SF-539 CNS 76.1% | UACC-257 melanoma 83.3% | M14 melanoma 67.1%
